D2 PAM-1 – human D2 receptor positive allosteric modulation; P14416; DiscoveRx D2 beta-arrestin cells, luminescence, 90 min; 100% = 57 uM dopamine signal; potentiation, % (concentration not given with the values); hit rate 0.23% among 360,000; AID 624464; in the data active = potentiation above about 50%; inconclusive = mostly about 30% to 49%
Target sequence (P14416 whole entry, looked up): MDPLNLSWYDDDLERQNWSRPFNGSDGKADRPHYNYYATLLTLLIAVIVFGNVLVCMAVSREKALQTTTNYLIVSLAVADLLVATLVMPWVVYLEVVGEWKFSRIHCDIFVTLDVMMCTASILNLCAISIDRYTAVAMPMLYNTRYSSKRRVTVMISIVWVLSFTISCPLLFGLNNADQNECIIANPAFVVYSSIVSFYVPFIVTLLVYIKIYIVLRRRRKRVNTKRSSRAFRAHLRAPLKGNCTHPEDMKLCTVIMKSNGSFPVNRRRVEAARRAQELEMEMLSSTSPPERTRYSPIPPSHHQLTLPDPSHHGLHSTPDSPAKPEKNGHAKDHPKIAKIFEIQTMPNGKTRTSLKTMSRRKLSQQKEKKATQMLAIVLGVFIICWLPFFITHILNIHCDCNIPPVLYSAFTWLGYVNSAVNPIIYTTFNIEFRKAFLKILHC
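PathHunter D2 cells, attached overnight at 37 deg C, received compound in DMSO plus dopamine at EC20 (50 nM final) for 90 min at 37 deg C. Beta-arrestin recruitment was read as luminescence after 1 h with detection reagent at ambient temperature.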
D2 ag-1 – agonists of human D2 dopamine receptor (beta-arrestin); P14416; DiscoveRx PathHunter D2 beta-arrestin, luminescence, 90 min; 100% = 57 uM dopamine signal; activation, % (test concentration not listed); hit rate 0.084% among 360,000; AID 624465; in the data active = activation above about 40%; inconclusive = between about 15% and that limit
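Agonist mode: compounds alone added to overnight-plated D2 PathHunter cells for 90 min at 37 C, with 57 uM final dopamine (EC100) defining full response. Beta-arrestin recruitment detected by chemiluminescent reagent, read after 1 h at ambient temperature.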
D2 PAM-2 – positive allosteric modulators of human D2 dopamine receptor | hit rate 0.34% among 340,000 | AID 485347 | potentiation, % at 10 µM | HEK293 T-REx D2, calcium flux, EC20 dopamine potentiation | P14416;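 active = potentiation over 3 SD above the plate norm, cut at about 30% in these data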; also: 0% is about no effect
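Primary screen. Calcium kinetics in induced HEK293 T-REx D2 cells: compound pre-addition 180 s, EC20 dopamine, 180 s more.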
D2 antag – D2 dopamine receptor (human) antagonism; hit rate 2% among 340,000; inhibition, % at 10 µM; HEK293 TREx D2 cells, calcium flux, dopamine EC80; in the data active = inhibition above about 30%; inactive = below that, where a call was filed; also: 0% is about no effect
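Measurement of antagonist activity uses fluorescent calcium dye in inducible HEK293 T-REx D2 cells: 10 s baseline, compound addition with 180 s read, EC80 dopamine addition with a further 180 s read.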
D2 ag-2 – agonists of human D2 dopamine receptor | activation, % at 2 µM | AID 485358 | HEK293 T-REx D2 cells, calcium flux agonist mode | P14416 | hit rate 0.53% among 340,000;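 active = activation over 3 SD above normal in the single-dose calcium agonist read, cut at about 30% in these data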; also: 0% is about no effect
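Tetracycline-induced HEK293 T-REx cells with force-coupled D2 receptor, plated overnight at 30 C, loaded with no-wash calcium dye. After a 10 s baseline, compound was pin-added and calcium flux read kinetically for 180 s; calcium rises flagged agonists.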
* hit, by the source's call; ? = inconclusive; . = no result shown. This is a sample that favours compounds with a hit; in the whole collection about 2.4% have one here.

SMILES	D2 PAM-1	D2 ag-1	D2 PAM-2	D2 antag	D2 ag-2
COc1ccc(Cl)cc1N(C)C(=O)C(=O)Nc1ccc2nc3n(c(=O)c2c1)CCCCC3	.	.	6	.	.
CCOc1c(Cl)cc(C(=O)NCCN2CCCCC2)cc1Cl	-17	1	-9	34*	0
CC1CCN(CC(O)CN2c3ccccc3Sc3ccccc32)CC1 (stereo unspecified)	-56	-6	-26	71*	-2
NC(=O)NNC1=Nc2cccc3cccc1c23	-8	0	5	-18	4
O=C(CSc1nc2ccccc2o1)Nc1nc(-c2ccccc2)cs1	-13	-3	-21	30*	-1
O=C(CSc1nnc2scc(-c3ccc(Cl)cc3)n12)Nc1cccc(C(F)(F)F)c1	.	.	-33	.	-1
O=C(c1ccc(-c2ccccc2)cc1)C1CCCN(Cc2ccncc2)C1 (stereo unspecified)	-16	5	-38	75*	0
COc1cc(CNCc2cc(OC)c(OC)c(OC)c2)cc(OC)c1	-3	-1	2	30*	0
c1ccc(-c2ccccc2OCCN2CCCC2)cc1	-25	5	-22	82*	0
CC(NC(=O)CCn1c(=O)c2cccn2c2ccc(F)cc21)c1ccccc1 (stereo unspecified)	.	.	4	.	0
O=C(Nc1c(C(=O)N2CCOCC2)cnn1-c1ccccc1)c1ccc([N+](=O)[O-])cc1	-9	7	2	-6	0
CCOc1ccccc1CNC(=O)CN1C(=O)C2CCCCN2c2ccc(C(=O)N(C)C)cc21 (stereo unspecified)	.	.	.	.	-1
Cc1ccccc1OCC(O)CN1CCN(CC(O)COc2ccccc2C)CC1 (stereo unspecified)	-27	-3	-30	62*	1
COc1ccc(NC(=O)NCc2c(-n3cccc3)sc3c2CCCC3)c(OC)c1	.	.	0	.	-1
CC1Oc2ccccc2N(CC(=O)NCc2ccccc2)C1=O (stereo unspecified)	-9	-5	1	-16	-1
Cc1cccc(CNC(=O)C2CCC(=O)N(C3CC3)C2)c1 (stereo unspecified)	-4	-1	52*	0	0
CCCN(CCC)C(=O)CSc1nnc2cc(C)c3ccccc3n12	.	.	3	.	-1
CCOc1ccccc1C(=O)NC1CC2CCCC(C1)N2C1CC1 (stereo unspecified)	-31	-6	-24	7	-1
Clc1cccc(OCCn2cncn2)c1Cl	-5	0	.	.	.
CCOc1ccc(OCCn2nnc3ccccc3c2=O)cc1	-5	4	52*	7	-1
CCN1CCN(Cc2ccc(OCc3ccccc3)cc2)CC1	-11	-3	32*	-13	-2
OC(COc1ccc2c(c1)CCC2)CN1CCN(c2ccccc2F)CC1 (stereo unspecified)	-30	15	8	-21	1
COc1ccccc1N=c1oc2cc(O)ccc2cc1C(=O)NCC1CCCO1 (stereo unspecified)	-14	-6	2	36*	1
CC(C)(C)NC(=O)CN(Cc1ccc2c(c1)OCO2)C(=O)CCC(=O)Nc1nccs1	-2	-3	14	11	0
Cc1oc2c(CN3CCCC3)c(O)ccc2c(=O)c1-c1ccccc1	-8	-3	10	2	0
SMILES	D2 PAM-1	D2 ag-1	D2 PAM-2	D2 antag	D2 ag-2
O=C1NC(NS(=O)(=O)c2ccccc2)(C(F)(F)F)C(=O)N1c1ccc(F)cc1 (stereo unspecified)	-3	-5	5	33*	-1
CCN(CC)S(=O)(=O)c1cccc(C(=O)NCC2(N3CCOCC3)CCCCC2)c1	-2	-4	3	39*	0
Cc1ccc(NC(=O)CSc2nc3[nH]c(=O)cc(O)c3s2)c(Br)c1	0	-3	24	59*	-1
NC1=NC(=O)C(c2ccccc2)C(=O)N1 (stereo unspecified)	-5	-2	.	.	.
On1onc2c3cc(-c4ccccc4)nc3ccc21	59*	14	1	-3	0
O=C1S/C(=C/c2ccc(N3CCOCC3)o2)C(=O)N1Cc1ccc(F)cc1	2	-2	-9	4	20
Cc1ccc2c(c1)cc1c(=O)n(Cc3ccc(Cl)cc3)nc(C)n12	.	.	1	.	0
CC1(C)Oc2ccc(C(=O)NC3CCCC3)cc2N(CC(=O)NC2CCCCC2)C1=O	-19	-3	-21	52*	1
CCN1C(=O)c2cccc3c(S(=O)(=O)N4CCC(C)CC4)ccc1c23	1	-3	-4	37*	-1
CCCOc1ccc(/C=C2\SC(N)=NC2=O)cc1OC	-5	-1	-10	66*	-1
COc1ccc2cc(C(=O)/C=C/c3cc(OC)c(O)c(OC)c3)ccc2c1	-4	-4	3	16	4
CC(=O)c1ccc(S(=O)(=O)Nc2ccccc2C(=O)NC2CC2)cc1	-12	-2	6	-9	0
COc1ccc(-n2c(=S)[nH]c3c(sc(=S)n3-c3ccccc3)c2=O)c(OC)c1	-30	-6	37*	-3	0
Brc1ccc(-c2cn3cc(Cc4ccccc4)sc3n2)cc1	.	.	6	.	0
O=C(Nc1ccnn1C1CCN(C/C=C/c2ccccc2)CC1)c1ccccc1Cl	-14	?	-25	80*	83*
CCOC(=O)c1ccc2[nH]c3c(c2c1)CN(C)CC3	-10	-4	1	16	0
CCCCCn1c(CN2CCCCC2CC)nc2c1c(=O)n(C)c(=O)n2C (stereo unspecified)	-4	0	55*	4	0
COc1ccc(C)cc1NC(=O)C1CCN(S(=O)(=O)Cc2ccccc2)CC1	.	.	7	.	1
COc1ccc(C(=O)/C=C/Nc2ccc([N+](=O)[O-])cc2C)cc1OC	-11	-2	0	40*	0
O=C(Nc1nc2c(s1)CN(Cc1ccccc1)CC2)C1CCC1	-7	-1	-2	51*	2
OCCC1CN(C2CSCCSC2)CCN1Cc1ccccc1 (stereo unspecified)	-20	-1	-3	-2	0
CCc1ccc(CNC(=O)COc2cc(=O)n(CC)c3ccccc23)cc1	.	.	-7	.	0
O=C(NCc1ccccc1CN1CCCC1)c1cc2cc(Cl)ccc2o1	-3	5	-19	40*	0
Cc1[nH]c2c(C)cccc2c(=O)c1CN1CCCCCC1	-17	-6	-10	-16	1
CCC(=O)N1CCN=C1SCc1ccc(Cl)cc1	-9	-1	30*	5	0
O=C(NC(=S)N1CCN(C/C=C/c2ccccc2)CC1)c1c(F)cccc1F	-7	-3	-3	-12	0
CCN(C(=O)N(CC)c1ccccc1)c1ccccc1	0	5	-10	43*	-1
COc1cc(C(=O)NC(C)c2ccc(-n3ccnc3)cc2)cc(OC)c1C (stereo unspecified)	-21	-3	31*	8	-1
